Bioassay records as filed in PubChem.
HPGD inh: HPGD (human) dehydrogenase inhibition. Potency, µM, inactives show top-dose activity change, negative = inhibition, usual class: inhibitors. AID 894. P15428. 150,000 tested, 4.3% active. purified HPGD, NADH fluorescence kinetic, PGE2 substrate; active = well fitted inhibition curve with a large enough effect, not every such curve was filed as active; inconclusive = small, poorly fitted or top-dose-only effect, or another doubt; inactive = no such curve, though single readings can be large or run the other way
Target sequence (P15428 whole entry, looked up): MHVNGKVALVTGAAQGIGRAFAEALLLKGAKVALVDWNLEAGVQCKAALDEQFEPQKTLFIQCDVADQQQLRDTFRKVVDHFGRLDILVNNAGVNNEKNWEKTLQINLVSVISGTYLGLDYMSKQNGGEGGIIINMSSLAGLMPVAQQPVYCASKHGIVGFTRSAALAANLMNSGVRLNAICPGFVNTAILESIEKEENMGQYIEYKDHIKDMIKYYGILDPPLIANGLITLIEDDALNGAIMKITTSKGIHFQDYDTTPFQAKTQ
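NADH formation kinetics: reaction with 30 uM PGE2 and 1 mM NAD+ (final), 20 nM enzyme, Tris-HCl pH 8 with Tween 20, after 15 min compound preincubation at room temperature. Fluorescence change, last versus first of five reads.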
Tau fibril FP: blocks human tau fibril formation measured by polarization. P10636. K18 P301L tau heparin fibrillization, Alexa594 FP, 6 h. Potency, µM (series often up to 57.7 µM), inactives show at the highest dose activity, negative = inhibition, hits mostly inhibitors. 280,000 tested, 0.39% active; note: nearly all actives have a fitted effect of over 55% in size
Target sequence (P10636 561-689 P618L limits assumed): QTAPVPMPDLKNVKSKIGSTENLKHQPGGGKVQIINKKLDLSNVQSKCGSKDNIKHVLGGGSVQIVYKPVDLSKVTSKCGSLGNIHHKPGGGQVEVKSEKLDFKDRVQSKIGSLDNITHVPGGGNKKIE
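Human K18 P301L fragment (15 uM unlabeled plus 0.24 uM Alexa 594-labeled) in 100 mM sodium acetate pH 7 with compound, aggregation induced by 20 uM heparin for 6 hr at 37 C. ThT (30 uM) added for 1 hr, then Alexa 594 FP read.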
ALDH1A1 block: blocks purified human ALDH1A1 activity; 220,000 tested, 7.3% active; Potency, µM (doses to about 75.3 µM), inactives show at the highest dose activity, negative = inhibition, usual class: inhibitors; Purified ALDH1A1, NADH fluorescence, propionaldehyde substrate; active = well fitted inhibition curve with a large enough effect, not every such curve was filed as active; inconclusive = small, poorly fitted or top-dose-only effect, or another doubt; inactive = no such curve, though single readings can be large or run the other way;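 note: plate controls were no enzyme wells and a reference inhibitor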
Tau fluor cs: counter-screen for tau fibril formation inhibitors. 280,000 tested, 0.93% active. Potency, µM (titrated, usually from 57.7 µM), inactives show at the top dose activity change, negative = decrease. AID 1463. tau K18 P301L Alexa594 fluorescence, heparin fibrillization; note: nearly all actives have a fitted effect of over 55% in size
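Human tau K18 P301L (15 uM unlabeled, 0.24 uM Alexa 594-labeled) in 100 mM sodium acetate pH 7 with 20 uM heparin, 6 hr at 37 C. ThT 30 uM added, 1 hr ambient; Alexa 594 FP and total fluorescence read at 555/632 nm.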
NPSR antagonist: antagonists of human neuropeptide S receptor cAMP signaling; Potency, µM (titrated, usually from 38.3 µM), inactives show at the highest dose activity change, negative = inhibition, usual class: inhibitors; CHO-NPSR cells, cAMP TR-FRET, antagonist mode; Q6W5P4; 220,000 tested, 1% active; note: nearly all actives have a fitted effect of over 50% in size
Tau ThT inhib: inhibitors of human tau fibril formation, thioflavin T binding | P10636 | recombinant tau K18 P301L (four-repeat tau fragment), heparin-induced fibrillization, ThT fluorescence | Potency, µM (doses to about 57.4 µM), inactives show at the top dose activity, negative = inhibition, most hits filed as inhibitors | 270,000 tested, 2.1% active | AID 1460; note: nearly all actives have a fitted effect of over 55% in size
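Aggregation was driven by heparin (20 uM final) acting on recombinant tau […] bearing P301L in 100 mM sodium acetate pH 7; fibrils were detected with Thioflavin T.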
The depositor's hits bear a star; ? = inconclusive; nt = no result shown; [ ] = dose if it differs, or a comment. Shown are actives, neighbours in structure and some others; about 9.5% of the full set was active somewhere. Unless noted, calls come from the whole dose curve; as a rule, active = well fitted curve in the direction sought with a large enough effect; inconclusive = small, poorly fitted or top-dose-only effect, or another doubt; inactive = no such curve, though single readings can be large; an effect the other way counts as inactive or inconclusive. Unless noted, % is set by controls: 0 for no effect and ±100 for the full control effect; potency is the fitted concentration of half-maximal effect.

SMILES	HPGD inh	Tau fibril FP	ALDH1A1 block	Tau fluor cs	NPSR antagonist	Tau ThT inhib
Cc1ccc(-c2nn(C)c(=O)c3ccccc23)cc1CO	32µM*	-2%	11%	-4%	-5%[46.1 µM]	-10%
CSc1ncccc1C(=O)OCC(=O)c1cc2ccccc2o1	-12%	-15%	-11%	?	-1%[7.67 µM]	?
O=C(CCl)N(Cc1ccccc1)c1ccccc1	nt	15%	0.079µM*	11%	-39%	-4%
Cc1nc(N2CCOCC2)nc(N2CCCCC2)c1[N+](=O)[O-]	-2%	-2%	16µM*	3%	-1%	-1%
COc1ccc(C2Sc3nncn3N2Cc2ccc(C#N)cc2)cc1 (stereo not drawn)	-7%	-2%	10µM*	-11%	-3%[46.1 µM]	-9%
Cc1cccc(CC(=O)NC2CC(=O)N(c3ccccc3)C2)c1 (stereo not drawn)	nt	-3%	nt	-4%	nt	-6%
COCCCn1c(SCC(=O)Nc2sc3c(c2C#N)CCCC3)nnc1-c1ccncc1	?	9%	20µM*	-6%	-5%[46.1 µM]	?
O=C(CCl)NC1CCCc2ccccc21 (stereo not drawn)	nt	-7%	3.2µM*	-8%	0%	-7%
N#CC1=C2SCN(Cc3ccccc3)CN2C(=O)CC1c1ccccc1F (stereo not drawn)	28µM*	?	10µM*	-16%	-5%[46.1 µM]	?
COc1ccc(OCC(=O)N2CCN(c3nnc(-c4ccc(C)cc4)c4ccccc34)CC2)cc1	nt	8%	nt	4%	?	-12%
CCC(C)c1ccc(NC(=S)Nc2ccc(OC)cc2C)cc1 (stereo not drawn)	25µM*	8%	0%	-7%	-29%	-4%
Cc1ccsc1CNC(=O)c1c(-c2ccccc2)noc1C	nt	-3%	-5%	-2%	-6%	2%
CCc1ccccc1NC(=O)Cn1c(=O)c2cccn2c2ccc(F)cc21	nt	-10%	nt	3%	nt	3%
Cc1cccc(-n2ncc3c(N4CCN(c5ccccc5)CC4)ncnc32)c1	nt	-2%	nt	-15%	nt	?
Cc1ccnc(NS(=O)(=O)c2ccc(N)cc2)n1	-13%	?	-1%	-28%	-2%[46.1 µM]	-22%
COc1ccc(N(CCCN2C(=O)c3cccc4cccc(c34)C2=O)C(=O)c2cccc(OC)c2)cc1	-11%	-7%	8.9µM*	-25%	3%[46.1 µM]	-11%
Cc1[nH][nH]c(=O)c1C(c1ccc(-c2cccc(C(=O)O)c2)o1)c1c(C)[nH][nH]c1=O	nt	?	?	-26%	-10%	14µM*
CC(C)CNC(=O)c1nc(-c2ccccc2)n(-c2ccccc2)n1	-2%	4%	13µM*	2%	-4%[46.1 µM]	-2%
CCC(CC)C(=O)Nc1ccc(Sc2ccc([N+](=O)[O-])cc2)cc1	nt	0%	1.1µM*	-14%	?	?
CCc1ccc(C(=O)CCC2CCCCC2=O)cc1 (stereo not drawn)	16µM*	-6%	?	-15%	-2%[46.1 µM]	-18%
CCCN(CCC)CCCNC(=O)c1cc2c(=O)n(C)c3ccccc3c2s1	nt	-4%	nt	-6%	nt	-5%
CN(C)c1ccc(NC(=O)C(=O)C2C(=O)Nc3ccccc32)cc1 (stereo not drawn)	nt	6%	4%	-21%	6%	14µM*
O=C(Nc1ccc2c(c1)OCCO2)c1ccc(Br)o1	28µM*	2%	?	-12%	-3%[46.1 µM]	?
Cc1ccc(S(=O)(=O)N2CCCCC2)cc1NC(=O)Cc1c[nH]c2ccccc12	-7%	7%	-5%	?	?	-8%
O=C1Nc2ccccc2C1Cc1ccc(Br)cc1 (stereo not drawn)	nt	4%	nt	-14%	nt	-2%
